IDH1 R132H inh: qHTS for Inhibitors of mutant isocitrate dehydrogenase 1 (IDH1): qHTS | Potency, µM (highest dose often 76.6 µM), without a hit: at the highest dose activity change, negative = inhibition, usual class: inhibitors | 0.093% of 390,000 active | Isocitrate dehydrogenase [NADP] cytoplasmic (Homo sapiens), O75874 | IDH1-R132H enzyme, NADPH consumption, diaphorase/resazurin fluorescence; also: potency is read from the fitted curve at half-maximal effect; % is scaled to controls: 0 for no effect and ±100 for the full control effect; nearly all actives have a fitted effect of over 65% in size
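IDH1-R132H (0.5 ug/mL) preincubated 30 min with compound, then NADPH (0.016 mM) and alpha-KG (2 mM) added; 80 min at RT, pH 7.5. Remaining NADPH coupled via diaphorase/resazurin to fluorescence (540/590 nm); concentration-response curves normalized to no-enzyme control.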
GLS inhibitor: qHTS for Inhibitors of Glutaminase (GLS) | Glutaminase kidney isoform, mitochondrial (Homo sapiens), O94925 | GLS enzymatic activity, qHTS titration | Potency, µM (doses to about 45.5 µM), inactives show at the highest dose activity change, negative = inhibition, hits mostly inhibitors | 0.21% of 410,000 active; also: potency is read from the fitted curve at half-maximal effect; % is scaled to controls: 0 for no effect and ±100 for the full control effect
Target sequence (O94925 whole entry, looked up, canonical isoform): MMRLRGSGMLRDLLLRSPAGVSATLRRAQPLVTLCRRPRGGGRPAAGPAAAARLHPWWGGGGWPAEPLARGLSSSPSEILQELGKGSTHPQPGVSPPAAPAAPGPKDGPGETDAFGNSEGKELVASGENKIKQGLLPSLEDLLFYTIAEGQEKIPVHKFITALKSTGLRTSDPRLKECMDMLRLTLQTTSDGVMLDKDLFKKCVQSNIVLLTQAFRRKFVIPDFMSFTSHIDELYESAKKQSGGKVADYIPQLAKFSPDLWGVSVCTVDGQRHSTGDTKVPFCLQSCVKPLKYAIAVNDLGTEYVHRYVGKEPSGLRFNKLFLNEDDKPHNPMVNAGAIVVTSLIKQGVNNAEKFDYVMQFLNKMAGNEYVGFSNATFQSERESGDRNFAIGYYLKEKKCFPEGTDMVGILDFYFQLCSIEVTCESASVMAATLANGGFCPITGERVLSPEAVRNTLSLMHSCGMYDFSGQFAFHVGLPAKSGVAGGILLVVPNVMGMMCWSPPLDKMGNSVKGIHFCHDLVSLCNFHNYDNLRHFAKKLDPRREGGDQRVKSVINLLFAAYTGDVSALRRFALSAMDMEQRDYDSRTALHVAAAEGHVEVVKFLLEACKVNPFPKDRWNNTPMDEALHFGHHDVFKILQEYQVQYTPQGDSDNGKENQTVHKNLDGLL
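Assay buffer: 45 mM KH2PO4 pH 8.2, 0.02% Tween-20. hKGA acts on L-glutamine (1 mM solution added); product glutamate is reported by an oxidase/peroxidase Amplex Red coupling, with fluorescence taken at baseline and 30 min.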
MmCpn inh: Inhibitors of TCP-1 ring complex (TRiC) of Methanococcus maripaludis (MmCpn): qHTS. Chaperonin Mm-Cpn (Methanococcus maripaludis). 0.031% of 330,000 active. purified Mm-Cpn ATPase, ADP Transcreener TR-FRET. Potency, µM (top dose mostly 76.9 µM), for the others: at the top dose activity, negative = inhibition, hits mostly inhibitors; also: potency is read from the fitted curve at half-maximal effect; % is scaled to controls: 0 for no effect and ±100 for the full control effect; nearly all actives have a fitted effect of over 80% in size
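ATP (10 uM final) was added to archaeal chaperonin (25 nM final) after 10 min exposure to test compound at 37°C; after 30 min further incubation, ADP was detected by competitive TR-FRET.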
Glioma ERSR ind: qHTS for Inducers of the Endoplasmic Reticulum Stress Response (ERSR) in Human Glioma: qHTS. U87-MG GRP78 promoter luciferase reporter, 16 h. Potency, µM, inactives show at the highest dose activation, most hits filed as activators. 0.02% of 420,000 active. AID 602332, 2012; also: potency is read from the fitted curve at half-maximal effect; series mostly up to about 76 µM; % of control where 0% means no effect; nearly all actives have a fitted effect of over 35% in size
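Stably transfected U87-MG glioma cells carrying a GRP78-based luciferase sensor; 16 h compound incubation. Luminescence end-point read 10 min after Bright-Glo addition at room temperature.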
CCT modulator: High-Throughput Screening for Modulators of Cytosolic Chaperonin Activity; purified chaperonin ATPase assay, HTRF ADP detection, 30 min; activity change, % (no concentration beside the values), hits read low; 0.3% of 360,000 active; AID 651819, 2012; in the data active = activity change below about -30%; also: % is scaled to controls: 0 for no effect and ±100 for the full control effect
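Enzyme 40 or 20 nM (batch-dependent) in Tris pH 7.4/KCl/MgCl2/DTT; cpd 76 uM single point; ATP 10 uM; 30 min 37 °C; Transcreener ADP HTRF detection, 30 min RT; ratio 665/615.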
Akt phos inh: HTS Assay for Inhibitors of Akt Phophorylation: Primary Screen; Neuro2A IGF-stimulated pAkt S473 HTRF, 20 min; hits give low values; activity change, % for hits at 50 µM; 0.32% of 360,000 active; AID 651550, 2012; in the data active = activity change below about -80%; inconclusive = mostly about -51% to -80%; also: % is scaled to controls: 0 for no effect and ±100 for the full control effect
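Neuro2A cells (4,500/well, DMEM with 0.5% FBS) were treated with compound at a single 50 µM final concentration, stimulated with 6 nM IGF for 20 min at 37 °C, and lysed. Phospho-Akt Ser473 was read by HTRF as 665/615 ratio ×10^4.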
Resorufin autofl: qHTS for Inhibitors of mutant isocitrate dehydrogenase 1 (IDH1): Cherrypicks Autofluorescence Interference; inhibition of signal, % at 51.2 µM; Resorufin detection reagent fluorescence interference, cell-free; shares compounds with IDH1 R132H inh; 750 tested, under 10 active;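 also: 0% = wells with normal resorufin and full inhibition = wells lacking resorufin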
WT IDH1 inh: qHTS for Inhibitors of mutant isocitrate dehydrogenase 1 (IDH1): Cherrypicks in WT IDH1; AID 623995, 2012; shares compounds with IDH1 R132H inh; 9% of 750 active; Potency, µM (titrated, usually from 115 µM), without a hit: at the top dose activity change, negative = inhibition, usual class: inhibitors; WT IDH1 enzyme, NADPH diaphorase/resazurin fluorescence;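 also: potency is read from the fitted curve at half-maximal effect; 0% = full WT IDH1 enzyme control and full inhibition = no enzyme wells; nearly all actives have a fitted effect of over 55% in size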
mIDH1 confirm: qHTS for Inhibitors of mutant isocitrate dehydrogenase 1 (IDH1): Confirmation of Cherrypicks; AID 624002, 2012; shares compounds with IDH1 R132H inh; IDH1 R132H enzyme, NADPH diaphorase/resazurin fluorescence; Potency, µM (titrated, usually from 76.6 µM), inactives show top-dose activity change, negative = inhibition, hits mostly inhibitors; 83% of 750 active; also: potency is read from the fitted curve at half-maximal effect; nearly all actives have a fitted effect of over 50% in size
* = called active by the depositor; i = inactive; u = inconclusive; x = no result given. Most compounds without a hit are left out; they make up all but 0.85% or so of the library. Unless noted, calls follow the shape of the dose curve; as a rule, active = well fitted curve in the direction sought with a large enough effect; inconclusive = small, poorly fitted or top-dose-only effect, or another doubt; inactive = no such curve, though single readings can be large; an effect the other way counts as inactive or inconclusive.

SMILES | IDH1 R132H inh | GLS inhibitor | MmCpn inh | Glioma ERSR ind | CCT modulator | Akt phos inh | Resorufin autofl | WT IDH1 inh | mIDH1 confirm
COc1cc(C(=S)N2CCN(C(c3ccccc3)c3ccccc3)CC2)cc(OC)c1O | u | -9.5% | -1.1% | -0.3% | 0.3 | i | -7.1 | 5.9% | 22.4µM*
CC(C)=CCc1c2c(c3occ(-c4ccc(O)c(O)c4)c(=O)c3c1O)C=CC(C)(C)O2 | 52.1µM* | 19.2% | x | -12.4% | 1.7 | i | 0.4 | -12.3% | 44.7µM*
COC(=O)c1c(OCc2cccnc2)cc(=O)n2c1CCN(C(=O)c1ccc(OC)c(F)c1)CC2 | x | x | x | -1.9% | x | x | x | x | x
CCC1C/C(=C\c2cccnc2)C(=O)/C(=C/c2cccnc2)C1 (configuration not stated) | 52.1µM* | 5.4% | -3.7% | -15.1% | -0.1 | i | -16.4 | -8.2% | 31.6µM*
COc1cc(-c2nc3c(c(C)nn3-c3ccccc3)c3cc(OC)c(OC)cc23)ccc1O | u | -1.1% | 1.3% | -3.7% | -4.4 | i | 1.5 | 0.1% | 10µM*
CCN1CC=C2C(C#N)=C(N)C(C#N)(C#N)C(c3cc(Cl)ccc3Cl)C2C1 (configuration not stated) | u | -19.9% | -4.8% | -4.6% | -1.6 | i | 3.4 | 6.2% | -17.3%
CC(C)c1nc(N2CCN(C(=O)c3ccco3)CC2)c(C#N)c2c1COC(C)(C)C2 | 20.7µM* | 6.0% | 1.2% | -9.5% | -3.1 | i | -9.3 | -9.9% | 20µM*
CC(=O)NC1C(=O)N(CCN2CCOCC2)c2ccc(Br)cc21 (configuration not stated) | u | u | -8.4% | 0.3% | 0.4 | i | x | x | x
COc1ccc(/C=N/n2cnnc2SCc2ccc(OC)cc2)cc1 | 9.3% | 10.9% | 0.4% | -0.1% | -1.3 | i | x | x | x
CCCC1C2CN(C(C)=O)CC=C2C(C#N)=C(N)C1(C#N)C#N (configuration not stated) | -8.2% | 2.7% | -1.9% | -4.8% | -9.9 | i | x | x | x
Cc1cc(C)cc(C(=O)NCc2nc(-c3cccc(NC(=O)c4ccccn4)c3)oc2C)c1 | x | x | x | -2.4% | x | x | x | x | x
NNC(=O)CN1C(c2ccc(Cl)cc2)=Nc2ccc(Br)cc2C1c1ccccc1 (configuration not stated) | u | -0.1% | -5.3% | -0.2% | -1.4 | i | -13.2 | u | -13.2%
COc1cc(=O)n2c(c1C(=O)N(C)C(C)c1ccco1)CCN(C(=O)c1ccc(C(C)=O)cc1)CC2 (configuration not stated) | x | x | x | -0.1% | x | x | x | x | x
CCOC(=O)C1CCN(C(c2cccnc2)c2c(NC(=O)c3ccco3)sc(C)c2C)CC1 (configuration not stated) | u | 3.8% | 1.8% | -3.0% | -2.0 | i | 0.8 | -2.9% | 28.2µM*
COc1cccc(CN2CCC3(CC2)c2ccccc2[C@@H](NC(=O)c2ccccc2)[C@@H]3O)c1O | x | x | x | -4.0% | x | x | x | x | x
O=C(CSc1nnc2scc(-c3ccccc3)n12)NCc1ccc2c(c1)OCO2 | 3.4% | 2.6% | -0.4% | -3.0% | -2.3 | i | x | x | x
O=C(NCc1nnc2n1CCN(Cc1ccc(C(F)(F)F)cc1)CC2)c1cccc(F)c1 | x | x | x | -4.2% | x | x | x | x | x
CCN=C1SC(CC(=O)NC2CCCCC2)C(=O)N1CC (configuration not stated) | -1.1% | 3.7% | 0.6% | -5.6% | -0.7 | i | x | x | x
Cc1ccc(N(C(=O)c2nsc(Cl)c2Cl)C(C(=O)NC2CCCC2)c2ccc(O)cc2)cc1C (configuration not stated) | u | 1.4% | -0.9% | -1.5% | 0.9 | i | 1.4 | 16.0% | 14.1µM*
CCCCNc1c(-c2cccc(-c3ccc(OC)cc3)c2)nc2ccc(C)cn12 | u | 23.3% | -1.4% | -9.1% | -34.9* | i | -7.4 | u | 6.31µM*
Cc1ccccc1NCC(=O)c1ccc(Br)cc1 | u | 7.9% | 0.9% | -0.8% | -0.6 | i | 1.9 | 103.0% | 44.7µM*
Cc1ccc(-c2nn3c(-c4ccccc4C)nnc3c3ccccc23)cc1 | 39.8µM* | 1.1% | x | 3.8% | x | x | 1.0 | -1.8% | 22.4µM*
O=S1c2ccccc2Oc2ccccc21 | -4.6% | -20.9% | x | -0.9% | -0.9 | i | x | x | x
Cc1ccc(CNc2nc(CN3CCN(C=O)CC3)nc3ccccc23)o1 | x | x | x | -4.3% | x | x | x | x | x
COc1ccc(-c2oc3cc(OC(C)=O)cc(OC(C)=O)c3c(=O)c2OC)cc1 | u | -4.1% | x | 2.8% | -2.1 | i | -2.9 | -3.9% | 28.2µM*
O=c1c2ccccc2nc(/C=C/c2cccnc2)n1CCc1ccccc1 | 52.1µM* | u | u | -7.2% | -0.3 | i | 1.9 | -25.3% | 44.7µM*
O=C(c1cnsn1)N1CCOc2ccc(CN3CCOCC3)cc2C1 | x | x | x | -2.7% | x | x | x | x | x
COC(=O)c1cccc(C#CC(NP(=O)(c2ccccc2)c2ccccc2)c2ccccc2)c1 (configuration not stated) | -10.1% | -3.2% | -1.4% | -4.0% | -2.1 | i | x | x | x
NSc1nc(N)c2nc(-c3ccccc3)c(-c3ccccc3)nc2n1 | u | -9.7% | -0.9% | -2.6% | -4.4 | i | 1.5 | 0.8% | 22.4µM*
S=c1[nH]nc(-c2ccccc2)n1/N=C/c1cccc(Cl)c1 | 1.1% | -15.0% | 0.9% | 0.3% | 1.5 | i | x | x | x

Compound activity: PubChem, National Center for Advancing Translational Sciences (NCATS)
